This is a sample that favours compounds with a hit; in the whole collection about 4.8% have one here.
ATXN2 expr inh: Primary qHTS for Inhibitors of ATXN expression; HEK-293 ATXN2-luciferase reporter, luminescence, 24 h; Potency, µM (titrated, usually from 57 µM), usual class: inhibitors; 360,000 tested, 0.72% active; note: nearly all actives have a fitted effect of over 55% in size
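qHTS (up to 57 uM final) was run with 24 h compound exposure of reporter cells at 37 °C. Each well was multiplexed: SteadyGlo luminescence measured ATXN2-luciferase expression after a fluorogenic Gly-Phe-AFC viability readout (25 uM final).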
IL1B secr inh: qHTS for Inhibitors of Inflammasome Signaling: IL-1-beta AlphaLISA Primary Screen | THP-1 LPS/ATP IL-1B secretion, AlphaLISA, 16 h; active compounds read low | activity change, % at 57.5 µM | 360,000 tested, 4.7% active | AID 743279, 2014; in the data active = activity change below about -50%; inconclusive = mostly about -30% to -49%
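Secreted IL-1B measured by AlphaLISA bead assay after 16 h compound exposure of THP-1 cells; compounds (final up to 57.5 uM) added 1 h before LPS (250 ng/mL) and ATP (1.25 mM) stimulation; lower signal means less secretion.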
USP1-UAF1 inh: Inhibitors of USP1/UAF1: Primary Screen. recombinant USP1/UAF1, Ub-Rhodamine cleavage fluorescence. Ubiquitin carboxyl-terminal hydrolase 1 (Homo sapiens), O94782. Potency, µM (highest dose often 57.1 µM), hits mostly inhibitors. 390,000 tested, 0.23% active; note: nearly all actives have a fitted effect of over 60% in size
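USP1/UAF1 complex at 1 nM was preincubated with compound for 15 min at room temperature, then Ub-Rho substrate (150nM final) was added. Fluorescence (480/540 nm) was read kinetically, 6 reads every 60 seconds.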
S2 tox: Viability Counterscreen for Primary qHTS for Inhibitors of ATXN expression | S2 cells (HEK-293 line with an ATXN2-luciferase reporter) viability, CellTiter-Fluor protease fluorescence, 24 h | Potency, µM (highest dose often 56.7 µM), actives largely listed as cytotoxic | 400,000 tested, 0.49% active | AID 651635, 2014; note: nearly all actives have a fitted effect of over 40% in size
USP2a inh: qHTS Assay for Inhibitors of Ubiquitin-specific Protease USP2a Using CHOP2 as the Reporter; Ubiquitin carboxyl-terminal hydrolase 2 (Homo sapiens), O75604; USP2 core, Ub-CHOP2 coupled fluorogenic reporter, 485/531; Potency, µM (doses to about 38.3 µM), usual class: inhibitors; 330,000 tested, 0.01% active; AID 463254, 2010
Target sequence (O75604 whole entry, looked up): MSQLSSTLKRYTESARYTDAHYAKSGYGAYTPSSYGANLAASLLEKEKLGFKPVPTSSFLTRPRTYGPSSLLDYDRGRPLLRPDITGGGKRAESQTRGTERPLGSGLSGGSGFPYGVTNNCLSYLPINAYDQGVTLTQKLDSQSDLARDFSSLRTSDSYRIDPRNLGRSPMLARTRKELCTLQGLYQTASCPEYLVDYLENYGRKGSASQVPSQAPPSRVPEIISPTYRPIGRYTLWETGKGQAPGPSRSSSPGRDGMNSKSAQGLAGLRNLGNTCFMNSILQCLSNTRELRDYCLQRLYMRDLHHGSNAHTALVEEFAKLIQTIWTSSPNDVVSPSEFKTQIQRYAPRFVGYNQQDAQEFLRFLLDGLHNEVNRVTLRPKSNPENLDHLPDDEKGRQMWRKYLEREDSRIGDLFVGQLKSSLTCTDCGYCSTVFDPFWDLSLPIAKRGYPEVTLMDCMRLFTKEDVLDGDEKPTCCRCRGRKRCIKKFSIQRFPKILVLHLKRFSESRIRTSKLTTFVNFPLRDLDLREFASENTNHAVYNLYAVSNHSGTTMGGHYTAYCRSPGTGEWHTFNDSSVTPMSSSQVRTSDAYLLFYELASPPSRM
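Deubiquitinase activity read as fluorescence (485/531 nm) after Ub-CHOP2 cleavage activates the enterokinase reporter on its substrate; USP2 core 10nM, Ub-CHOP2 and substrate 25nM each, 30min compound preincubation then 60min RT; data normalized to NEM, curves fitted.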
Large screens that a line does not name were inactive; ! = a repeat was not active. Unless noted, calls come from the whole dose curve; as a rule, active = well fitted curve in the direction sought with a large enough effect; inconclusive = small, poorly fitted or top-dose-only effect, or another doubt; inactive = no such curve, though single readings can be large; an effect the other way counts as inactive or inconclusive.

CCN1CCN(Cc2ccc(NC(=O)c3cc(NC(=O)c4cnn(-c5ccccc5)c4N)cc(OC)c3)cc2C(F)(F)F)CC1	ATXN2 expr inh inconclusive, S2 tox 25µM
CC(C)N1C/C(=C/c2cccnc2)C(=O)/C(=C/c2cccnc2)C1	IL1B secr inh -104.1, S2 tox inconclusive
Fc1ccc(-n2cc(-c3ccccc3)c3c(N4CCOCC4)ncnc32)cc1	none
O=C(/C=C1\NC2(CCCC2)Cc2ccccc21)N1CCOCC1	none
O=C(O)c1c(O)c(-c2ccccc2)nc2ccccc12	none (no result: IL1B secr inh, USP1-UAF1 inh, USP2a inh)
Cc1ccc(-c2cnc(SCC(=O)N3CCCc4ccccc43)n2C)cc1	IL1B secr inh -50.1
CC1CCCCN1C(=O)c1ccc(Br)o1 (centres undefined)	none
O=C(Nc1cccc(F)c1)N1CC=C(n2c(=O)[nH]c3ccccc32)CC1	IL1B secr inh -59, S2 tox inconclusive
CCc1cccc(NC(=O)CN(c2ccc(C)cc2)S(=O)(=O)c2cccs2)c1	USP1-UAF1 inh inconclusive, S2 tox inconclusive (no result: IL1B secr inh, USP2a inh)
CCOC1=C2[C@H](c3ccccc3Cl)N(S(=O)(=O)c3ccc(C)cc3)C[C@H]2C(C#N)(C#N)C(C#N)(C#N)C1	IL1B secr inh inconclusive (no result: USP1-UAF1 inh, USP2a inh)
O=C(OC1C2CCC1C1CN(CCc3ccccc3)CC12)c1ccccc1 (centres undefined)	IL1B secr inh -67 (no result: S2 tox)
COc1ccccc1/C=C/C(=O)OCC(=O)Nc1ccc(Cl)cn1	ATXN2 expr inh 25µM
O=C(NC1CCCCC1)C(c1ccncc1)N(Cc1ccc(F)cc1)C(=O)c1ccccn1 (centres undefined)	none (no result: ATXN2 expr inh)
FC(F)(F)c1cnc(-c2cc3c(c(OCC4CCCO4)c2)OCCN(Cc2cccn2-c2nccs2)C3)c(Cl)c1 (centres undefined)	none (no result: ATXN2 expr inh, IL1B secr inh, USP1-UAF1 inh, USP2a inh)
O=C(CC1C[C@H](C(=O)N2CCOCC2)[C@@]2(CCC3CCCC3)c3[nH]c4ccccc4c3CCN2C1=O)NCc1cccc(C(F)(F)F)c1 (some centres undefined)	none (no result: USP2a inh)
COc1ccc(-n2ncc(C(=O)N3CCN(c4cc(C)ccc4C)CC3)c2C2CCN(C(=O)OC(C)(C)C)CC2)cc1	none (no result: ATXN2 expr inh, IL1B secr inh, S2 tox, USP2a inh)
Cn1ccnc1C(=O)c1cc(SCC(=O)NC2CC2)nc2ccccc12	none
CC(C)(C)C1CCC(CN2CCC(CN3C(=O)C(=O)NC[C@@H]3Cc3ccccc3)CC2)CC1 (some centres undefined)	IL1B secr inh -56.4 (no result: USP2a inh)
O=C(NCCN1CCOCC1)/C(=C/c1ccc(Cl)cc1)NC(=O)c1ccccc1	IL1B secr inh inconclusive
CC(C)C[C@H](N)c1nnc(SCc2ccc(Cl)cc2Cl)o1	none (no result: IL1B secr inh, USP2a inh)
O=C(c1ccc2c(Cl)c3c(nc2c1)CCCC3)N1CCN(c2ccc(Cl)cc2)CC1	S2 tox inconclusive (no result: IL1B secr inh, USP2a inh)
COC(=O)N1C(=O)[C@](Cc2ccccc2)(c2ccccc2)N1C(=O)OC	IL1B secr inh -103.2, S2 tox inconclusive
C[C@@H]1C=CC(=O)O[C@@H]1c1ccc(Cl)cc1	ATXN2 expr inh inconclusive, IL1B secr inh -108, S2 tox inconclusive
CC1=CC(C#N)(C#N)C(C#N)(C#N)C(c2ccccc2)N1 (centres undefined)	none (no result: ATXN2 expr inh, IL1B secr inh, USP1-UAF1 inh, S2 tox)
C=C(C)COc1ccc(-c2[nH]ncc2Oc2ccccc2OCC)c(O)c1	ATXN2 expr inh inconclusive, IL1B secr inh -63.0, USP2a inh inconclusive
CC1(C)Cc2c(ccc3ccccc23)/C(=C/C(=O)N2CCCCC2)N1	IL1B secr inh -62, USP1-UAF1 inh inconclusive
CC[C@]12c3[nH]c4cc(-c5ccco5)ccc4c3CCN1C(=O)[C@@H](CC(=O)NCc1ccco1)C[C@@H]2C(=O)N1CCN(C(=O)c2ccco2)CC1	none
COc1ccc(-n2c(SCC(=O)N3CCCCC3)nc3ccccc3c2=O)cc1	S2 tox inconclusive
COc1cc(NC(=O)COc2ccccc2Cl)ccc1NC(=O)c1cccs1	none
CCOC(=O)/C=C/C(=O)Nc1nccs1	IL1B secr inh -86
CC[C@]12c3[nH]c4ccc(Cl)cc4c3CCN1C(=O)[C@@H](CC(=O)NCc1cccc(C(F)(F)F)c1)C[C@@H]2C(=O)N1CCN(C(=O)c2ccco2)CC1	ATXN2 expr inh inconclusive, S2 tox 28.2µM
O=C(NC1CC1)c1sc2ccccc2c1Cl	IL1B secr inh inconclusive
Cc1ccc(Oc2nc3ccccn3c(=O)c2/C=C(\C#N)C(=O)Nc2c(C)n(C)n(-c3ccccc3)c2=O)cc1	IL1B secr inh -61
CCOC(=O)N1CCN(CC(O)COc2c(C)cccc2C)CC1 (centres undefined)	none
CCCOC(=O)c1cccc(Nc2nc(-c3cccnc3)nc3ccccc23)c1	ATXN2 expr inh inconclusive, IL1B secr inh -98.0 (no result: S2 tox)
CN(C)CCn1c2ccccc2c2nc3ccc([N+](=O)[O-])cc3cc21	ATXN2 expr inh 3.16µM (no result: IL1B secr inh)
Cc1cc(C)c(C)c(S(=O)(=O)N2CCC(C(=O)N(C)Cc3nc4ccccc4c(=O)[nH]3)CC2)c1C	none (no result: USP2a inh)
N#CC1=C(N)Oc2cc(N)ccc2C1c1ccc(F)cc1 (centres undefined)	none
CCOc1ccc2ccc(OCC)c(/C=N/n3cnnc3)c2c1	IL1B secr inh -72.9
CCCCn1c(N)c(N(CC(C)C)C(=O)c2cccc(-n3cnnn3)c2)c(=O)[nH]c1=O	none
O=C(c1ccc(Cn2c(=S)[nH]c3ccccc3c2=O)cc1)N1CCN(c2ccccn2)CC1	ATXN2 expr inh 16µM, IL1B secr inh inconclusive
COc1cc(C(=O)Nc2ccc(Nc3ccccc3)cc2)cc(OC)c1OC	IL1B secr inh -56
O=C(Nc1nccs1)c1cn(-c2ccccc2)nc1-c1ccccc1	IL1B secr inh -63
O=C1NC[C@H](Cc2ccccc2)N(C[C@@H]2CCCN2C[C@H](Cc2ccccc2)N2C[C@H](Cc3ccccc3)N(CC3CCCCC3)C(=O)C2=O)C1=O	ATXN2 expr inh inconclusive, IL1B secr inh -76.6 (no result: USP1-UAF1 inh, S2 tox, USP2a inh)
CN(C)CCCn1c(SCC(=O)Nc2nc(-c3cccc(Br)c3)cs2)nc2ccccc2c1=O	IL1B secr inh -90
O=c1[nH]cnc2c1c(-c1ccccc1)cn2-c1cccc(Cl)c1	S2 tox inconclusive (no result: ATXN2 expr inh)
COc1cc(OC)nc(O[C@H](C(=O)O)C(OC)(c2ccccc2)c2ccccc2)n1	none (no result: IL1B secr inh, USP1-UAF1 inh, USP2a inh)
CCCCNc1ccc(C(F)(F)F)cc1S(=O)(=O)NCCc1ccc(F)cc1	IL1B secr inh -63, S2 tox inconclusive
CCOC(=O)c1c(NC(=O)C(C)OC(=O)c2ccc(NC(=O)CC#N)cc2)sc2c1CCCC2 (centres undefined)	IL1B secr inh -80
O=C(Nc1ccc(Oc2cccc(C(F)(F)F)c2)nc1)c1cccs1	ATXN2 expr inh inconclusive, IL1B secr inh -77.7
CC(=O)Nc1ccc(SCC(=O)c2cc(C)n(-c3ccccc3)c2C)cc1	none
COC(=O)c1ccc(/C=C2\Oc3ccccc3NC2=O)cc1	IL1B secr inh -53
Cc1nn2c(-c3ccccn3)ccnc2c1Cl	none
COc1cc(NC(=O)c2cccs2)c(OC)cc1NC(=O)c1cccs1	none (no result: USP2a inh)
COc1ccc2oc(=O)cc(CN3CCN(Cc4ccccc4)CC3)c2c1	none (no result: ATXN2 expr inh, USP2a inh)

Assay outcomes deposited in PubChem by National Center for Advancing Translational Sciences (NCATS).
